# Values joined by “and” are separate entries in the source; they are usually repeats but may differ in a detail not shown here. Equal entries are not always repeated. More than one record can exist for a structure, and the calls need not agree. Active and inactive are the calls of the source. The calls were made as follows: active = hit-call score of the fitted dose curve at least 0.9, where 1 is the maximum; inactive = score below 0.9.
# What was measured:
# TTR (gene 7276) = test: CCTE_GLTED_hTTR_0.125uM: CCTE's human Transthyretin (hTTR) Inhibition Assay, with 0.125uM TTR, Great Lakes Toxicology and Ecology Division (GLTED) Lab (AID 2284431);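 also: hits lower the fluorescence signal relative to DMSO baseline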
# In short: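 Activity is defined as decreased ANSA fluorescence (ex 380, em 475) from human transthyretin, 0.125uM, following 2-hour chemical exposure in a cell-free setup, with DMSO as baseline.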
# [1] = CCTE_Padilla_ZF_Score.General: CCTE's 144 Hour Post-fertilization zebrafish Assay Score for General Malformation, Padilla Lab (AID 2284411)
# In short: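 Wild-type zebrafish embryos were plated singly at 6-8 hpf in 10% Hanks' and exposed in sealed wells at 26C until rinsed on 5 dpf. At 6 dpf two blinded assessors scored mortality, hatching and malformations by stereomicroscopy; gain-of-signal versus DMSO.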
# [2] = CCTE_Padilla_ZF_Score.Craniofacial: CCTE's 144 Hour Post-fertilization zebrafish Assay Score for Craniofacial Malformation, Padilla Lab (AID 2284405)
# In short: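 Wild-type zebrafish embryos (with chorions), one per well in 10% Hanks', were dosed at 6–8 hpf in sealed plates and kept at 26C. They were rinsed at 5 dpf. At 6 dpf two blinded assessors scored craniofacial malformations by brightfield stereomicroscopy.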
# [3] = CCTE_Padilla_ZF_Score.Edema: CCTE's 144 Hour Post-fertilization zebrafish Assay Score for Edema Malformation, Padilla Lab (AID 2284406)
# In short: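 Wild-type zebrafish embryos, one per well in Hanks' solution, dosed at 6-8 hpf, sealed and reared at 26C on a 14:10 h cycle; rinsed on 5 dpf. At 6 dpf, blinded assessors scored edema by stereomicroscopy.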
# [4] = CCTE_Padilla_ZF_Score.Spine: CCTE's 144 Hour Post-fertilization zebrafish Assay Score for Spine Malformation, Padilla Lab (AID 2284407)
# In short: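 Wild-type zebrafish embryos, one per well in Hanks' solution, dosed at 6–8 hpf in sealed plates at 26C, 14:10 h light:dark; rinsed at 5 dpf. Two blinded assessors scored spinal defects by stereomicroscopy at 6 dpf; fitted versus DMSO.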
# [5] = CCTE_Padilla_ZF_Score.Swim_bladder: CCTE's 144 Hour Post-fertilization zebrafish Assay Score for Swim Bladder Malformation, Padilla Lab (AID 2284408)
# In short: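 Wild-type zebrafish embryos, one per well in 10% Hanks', dosed at 6–8 hpf, sealed, reared at 26C and rinsed at 5 dpf. Blinded assessors scored uninflated swim bladder by stereomicroscopy at 6 dpf, relative to DMSO.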
# [6] = CCTE_Padilla_ZF_Score.Position: CCTE's 144 Hour Post-fertilization zebrafish Assay Score for Position, Padilla Lab (AID 2284409)
# In short: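 Wild-type zebrafish embryos (with chorions) exposed singly from 6–8 hpf in sealed wells of Hanks' solution at 26C, rinsed at 5 dpf. At 6 dpf, blinded assessors scored abnormal water-column position by brightfield stereomicroscopy, relative to DMSO.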
# [7] = CCTE_Padilla_ZF_Score.Living: CCTE's 144 Hour Post-fertilization zebrafish Assay Score for Viability, Padilla Lab (AID 2284410);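 also: larval death at 6 dpf judged by absent heartbeat or coagulation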
# In short: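 Wild-type zebrafish embryos were exposed singly from 6–8 hpf in sealed wells of Hanks' solution at 26C, then rinsed at 5 dpf. At 6 dpf, blinded assessors scored mortality (no heartbeat or coagulation) by stereomicroscopy, fitted against DMSO.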
# [8] = CCTE_Padilla_ZF_Score.Tail: CCTE's 144 Hour Post-fertilization zebrafish Assay Score for Tail Malformation, Padilla Lab (AID 2284414)
# In short: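 Wild-type zebrafish embryos, one per well in 200 uL 10% Hanks', dosed at 6-8 hpf, sealed, and kept at 26 C on a 14:10 h light cycle. Chemical was rinsed out at 5 dpf. Blinded brightfield scoring of tail defects followed at 6 dpf.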
# [9] = CCTE_Padilla_ZF_Score.Blood_pooling: CCTE's 144 Hour Post-fertilization zebrafish Assay Score for Blood Pooling, Padilla Lab (AID 2284415)
# In short: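 Wild-type outbred zebrafish embryos, one per well in 10% Hanks', exposed from 6–8 hpf in sealed plates at 26C on 14:10 h light:dark, rinsed at 5 dpf. Blinded stereomicroscope scoring of blood pooling at 6 dpf; gain-of-signal versus DMSO.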
# [10] = CCTE_Padilla_ZF_Score.Any: CCTE's 144 Hour Post-fertilization zebrafish Assay Score for Any Mortality or Malformation, Padilla Lab (AID 2284416)
# In short: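 Wild-type zebrafish embryos with chorions, one per well in 10% Hanks' from 6–8 hpf, dosed in sealed plates at 26 C, 14:10 h light:dark; rinsed at 5 dpf; blinded scoring at 6 dpf for death or malformation, versus DMSO.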
structure (smiles),measurement,setting,value
Oc1cc(Cl)ccc1Oc1ccc(Cl)cc1Cl,AC50,TTR (gene 7276),0.219 µM (active)
COP(=S)(OC)Oc1ccc([N+](=O)[O-])cc1,AC50,TTR (gene 7276),21.3 µM (active)
O=C(O)COc1ccc(Cl)cc1Cl,AC50,TTR (gene 7276),8.12 µM (active) and 10.7 µM (active)
O=C(O)CCCOc1ccc(Cl)cc1Cl,AC50,TTR (gene 7276),2.54 µM (active)
C#CCN1C(=O)COc2cc(F)c(N3C(=O)C4=C(CCCC4)C3=O)cc21,AC50,TTR (gene 7276),13.3 µM (active)
ClC1C(Cl)C(Cl)C(Cl)C(Cl)C1Cl (centres undefined),AC50,[1],8.89 µM (active)
Oc1ccc(Cl)cc1Cc1ccccc1,AC50,TTR (gene 7276),0.455 µM (active)
CCCN(CCC)c1c([N+](=O)[O-])cc(C(F)(F)F)cc1[N+](=O)[O-],AC50,TTR (gene 7276),26.1 µM (active)
O=C(O)C(F)(F)C(F)(F)C(F)(F)C(F)(F)C(F)(F)C(F)(F)C(F)(F)F,outcome,[2],inactive
same,outcome,[3],inactive
same,outcome,[4],inactive
same,outcome,[5],inactive
same,outcome,[6],inactive
same,outcome,[7],inactive
same,outcome,[1],inactive
same,outcome,[8],inactive
same,outcome,[9],inactive
same,AC50,[10],2.43 µM (active) and 81.8 µM (active)
same,outcome,[10],inactive
same,AC50,TTR (gene 7276),159 nM (active) and 82.9 nM (active)
O=S(=O)(O)C(F)(F)C(F)(F)C(F)(F)C(F)(F)C(F)(F)C(F)(F)C(F)(F)C(F)(F)F,AC50,[2],8.88 µM (active) and 9.43 µM (active)
same,AC50,[3],8.88 µM (active) and 7.83 µM (active)
same,AC50,[4],26.6 µM (active)
same,outcome,[4],inactive
same,AC50,[5],8.69 µM (active) and 3.21 µM (active)
same,AC50,[6],8.18 µM (active) and 3.91 µM (active)
same,AC50,[7],10.7 µM (active) and 21.1 µM (active)
same,AC50,[1],8.72 µM (active) and 4.84 µM (active)
same,AC50,[8],8.73 µM (active) and 32.7 µM (active)
same,AC50,[9],10 µM (active)
same,outcome,[9],inactive
same,AC50,[10],8.52 µM (active) and 3.26 µM (active)
same,AC50,TTR (gene 7276),115 nM (active) and 159 nM (active)
COP(=S)(OC)Oc1ccc(SC)c(C)c1,AC50,TTR (gene 7276),6.11 µM (active)

# Source: PubChem BioAssay (EPA / NIEHS)
